USP17 block: inhibitors of human USP17 deubiquitinase | A8MUK1 | purified USP17, Ub-rhodamine cleavage fluorescence, 3 h | inhibition, % at 50 µM | hit rate 6.5% among 47,000 | AID 1645855
Target sequence (A8MUK1 whole entry, looked up): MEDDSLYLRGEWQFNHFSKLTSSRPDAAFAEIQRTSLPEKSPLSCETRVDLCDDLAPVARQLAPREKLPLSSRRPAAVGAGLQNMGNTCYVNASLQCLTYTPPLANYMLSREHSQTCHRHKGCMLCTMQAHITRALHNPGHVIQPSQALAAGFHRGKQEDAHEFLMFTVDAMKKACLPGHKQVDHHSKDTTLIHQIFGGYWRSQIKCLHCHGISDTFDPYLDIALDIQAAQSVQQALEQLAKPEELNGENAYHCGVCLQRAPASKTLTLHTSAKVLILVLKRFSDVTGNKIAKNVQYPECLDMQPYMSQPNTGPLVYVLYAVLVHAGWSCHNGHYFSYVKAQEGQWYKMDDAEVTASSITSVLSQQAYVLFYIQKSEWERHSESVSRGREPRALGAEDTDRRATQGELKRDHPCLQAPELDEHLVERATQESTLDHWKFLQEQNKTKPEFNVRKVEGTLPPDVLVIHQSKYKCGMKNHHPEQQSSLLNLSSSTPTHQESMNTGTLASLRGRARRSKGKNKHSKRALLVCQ
USP28 block: blocks human USP28 ubiquitin-rhodamine cleavage; Q96RU2; purified USP28, Ub-rhodamine cleavage fluorescence, 30 min; inhibition, % at 25 µM; hit rate 3% among 47,000; AID 1645857
USP30 inh: blocks human USP30 ubiquitin-rhodamine cleavage. purified USP30, Ub-rhodamine cleavage fluorescence. AID 1645860. Q70CQ3. inhibition, % at 25 µM. hit rate 5.3% among 47,000
Starred values were filed as active, the others as inactive; i = inactive; . = no result shown. Compounds with a hit are over-represented: about 11% of the library has one in this group of screens. Cut-off read from the data, not from the text of the source: active = inhibition above about 30%; inactive = the rest.

SMILES | USP17 block | USP28 block | USP30 inh
CC1=C(C(=O)Nc2ccc(Cl)cc2)C(c2cccnc2)n2ncnc2N1 (configuration not stated) | -6 | -12 | -12
Fc1ccc(-c2noc([C@@H]3CCCN3Cc3ccncc3)n2)nc1 | . | -12 | -54
Cc1sc(NC(=O)c2cnc3ccccc3n2)nc1-c1ccc(F)c(F)c1 | 1 | -7 | -4
Cc1ccc(C(=O)NCC2(N3CCN(C)CC3)CCCCC2)cc1 | -6 | 4 | 4
Brc1cnc(NCCc2c[nH]c3ccccc23)nc1 | -2 | 22 | -8
Cn1cc(C2CCCN2C(=O)Cc2csc(C(C)(C)C)n2)cn1 (configuration not stated) | -5 | -10 | -22
CC(=O)c1csc(-c2cc(C)on2)n1 | 3 | -10 | -10
Cc1cccc(C(=O)NC(NC(=O)c2cccc(C)c2)c2ccccc2F)c1 | . | 16 | 43*
CN(C(=O)Cn1c(=O)n(CCC(=O)NCc2ccc3c(c2)OCO3)c(=O)c2ccccc21)C1CCCCC1 | 0 | 12 | 30*
Cc1ccc(S(=O)(=O)N2CCC(C(=O)Nc3nnc(C)o3)CC2)c(C)c1 | -3 | 11 | 37*
Cc1ccc(-c2cc(CNC(=O)COc3ccccc3F)no2)cc1 | 30 | 14 | 29
CCCOC(=O)c1cc(NC(=O)c2ccc(C(C)C)cc2)ccc1N1CCOCC1 | 6 | 11 | -10
CCOC(=O)C1CCN(C(=O)c2ccc(CNS(=O)(=O)c3ccc(Cl)cc3)cc2)CC1 | 17 | 11 | 32*
O=c1c2ccccc2c(-c2nc(-c3cccnc3)no2)cn1-c1ccc(F)cc1 | 22 | 0 | 15
O=C(O)c1cnn2c3c(cnc12)CCCCCC3 | -5 | 7 | 2
CC(OC(=O)c1ccc2c(=O)n3c(nc2c1)CCCCC3)C(=O)NC1CCCC1 (configuration not stated) | 31* | 23 | 47*
O=C(O)CC1C(=O)Nc2c(O)cccc21 (configuration not stated) | -4 | 0 | 11
C/C1=C/CC(C)(C)/C=C/C[C@]2(C)Oc3cc(=O)c(O)cc(C)c3C[C@H]2C[C@H]1O | 0 | -8 | 1
CCOC(=O)C1CCN(C(=O)c2ccc3c(c2)NC(=O)C2CCCN32)CC1 (configuration not stated) | 73* | 12 | 11
COC(=O)c1ccc(Cn2nnc3c(=O)[nH]c(C4CCCN(S(=O)(=O)c5ccc(C)cc5)C4)nc32)cc1 (configuration not stated) | 27 | 32* | 36*
Cc1nn(-c2ccccc2)c2c1nc(CCC(=O)NCc1ccccc1F)c(=O)n2C | 13 | 14 | 43*
CC(C)(C)c1ccc(C(=O)NCc2cccnc2)s1 | . | -8 | -8
CC(=O)Nc1ccc(-n2cnc(C(=O)NCc3ccccc3F)c2)nc1 | 6 | 6 | 17
CCc1ccccc1N1CC(c2nnc(NC(=O)CCc3ccccc3)s2)CC1=O (configuration not stated) | 30* | -5 | -7
O=[N+]([O-])c1cc(S(=O)(=O)N2CCOCC2)ccc1NCC1COc2ccccc2O1 (configuration not stated) | -8 | 2 | -10
SMILES | USP17 block | USP28 block | USP30 inh
COc1ccc(S(=O)(=O)N(Cc2cccnc2)Cc2ccco2)cc1OC | 6 | . | .
O=S(=O)(c1ccc(-c2noc(COc3ccccc3)n2)cc1)N1CCOCC1 | 14 | -19 | -8
CCN1CCN(C(=O)c2ccc3c(c2)NC(=O)C2CCCCN32)CC1 (configuration not stated) | 0 | -9 | -43
COc1ccc2[nH]c(=O)c(CN(C)C(=O)c3ccc([N+](=O)[O-])cc3)cc2c1 | 46* | 3 | -3
CCOC(=O)c1noc2nc(C)nc(NCc3ccccc3OC)c12 | 21 | 13 | 11
Cc1ccccc1NC(=O)CN1C(=O)CC(C)(C)S(=O)(=O)c2ccccc21 | -9 | -4 | -5
Fc1ccc(OCc2cc(-c3ccccc3)no2)cc1 | -16 | 8 | 0
O=C(Cc1ccc(-n2c(=O)c3ccccc3n(CC(=O)NCCC3=CCCCC3)c2=O)cc1)NCCc1ccccc1 | 6 | -24 | -35
O=C(CSc1nncc2ccccc12)Nc1ccc2c(c1)OCO2 | -9 | 10 | 57*
O=C(Nc1oc2ccccc2c(=O)c1-c1ccc(F)cc1)c1ccccc1 | 8 | 13 | 18
CCCNC(=O)CN1C(=O)C(CC)Oc2ccc(C(=O)c3ccco3)cc21 (configuration not stated) | -2 | -4 | 1
O=c1oc2ccccc2c(N2CCN(c3ccccn3)CC2)c1CN1CCCC1 | -8 | -14 | -6
O=C(Nc1ccc(Cl)cc1)C1CCCN(c2cnccn2)C1 (configuration not stated) | 33* | 9 | 27
COc1ccccc1NS(=O)(=O)c1ccc2oc(SCC(=O)N3CCc4ccccc4C3)nc2c1 | 22 | 7 | 25
COC(=O)c1ccc(C2CC(=O)Nc3cc4c(cc32)OCCO4)cc1 (configuration not stated) | 2 | . | .
COc1ccccc1C(c1c(O)cc(C)n(C)c1=O)c1c(O)cc(C)n(C)c1=O | -41 | -24 | -25
O=C(c1n[nH]c2c1CCC2)N1C[C@H]2CC(OCc3ccccc3)C[C@H]2C1 (some centres not stated) | 1 | -7 | -33
CC(=O)c1ccc(NC(=O)c2nc3ccccc3nc2N2CCOCC2)cc1 | -166 | -282 | i
Cc1ccc(CSc2nc3[nH]c(=O)cc(O)c3s2)cc1 | -7 | -15 | -82
COc1ccc(CNC(=O)C2CCN(c3nc4cccnc4n(C)c3=O)CC2)c(OC)c1 | -13 | -9 | -4
O=C1CN(Cc2ccc(F)cc2)S(=O)(=O)c2ccccc2N1Cc1ccccc1F | 6 | 12 | 21
O=C(Nc1ccc2[nH]c(=O)[nH]c2c1)c1cc2c(s1)CCCCC2 | 26 | 14 | -63
COc1ccc(NC(=O)CN2CCCCCC2)c(OC)c1 | -1 | -2 | 1
Cn1c(=O)n(C2CCCN(C(=O)c3ccoc3)C2)c2ncncc21 (configuration not stated) | 3 | 0 | -5
O=C(Cn1c(=O)n(CCCC(=O)N2CC=C(c3ccccc3)CC2)c(=O)c2ccccc21)NCCC1=CCCCC1 | 52* | -2 | 17
SMILES | USP17 block | USP28 block | USP30 inh
CCOc1ccccc1NC(=O)C(=O)c1cn(CC(=O)N2CCCCC2)c2ccccc12 | 7 | 0 | 40*
CCc1noc(-c2c(C)cc(C)n2CC(=O)NCc2ccc(Cl)cc2)n1 | 12 | 10 | 39*
CC(NC(=O)Cc1nnc(-c2cnccn2)o1)c1ccc(F)cc1 (configuration not stated) | -2 | 0 | -1
Cc1ccc(CC(=O)NCC(=O)Nc2nc3ccccc3[nH]2)cc1 | 45* | 10 | -15
Cc1ccc(S(=O)(=O)N2C(=O)CCC2C(=O)N2CCN(c3ccccn3)CC2)cc1 (configuration not stated) | -8 | -11 | -16
CSc1cccc(NC(=O)COc2cccc3ccccc23)c1 | 41* | 35* | 78*
Cc1cn(C)c(CC(=O)N2CCC(N3CCCCC3)CC2)c1C(=O)O | -27 | -30 | -128
